Measured values reported in ChEMBL document CHEMBL3988442, “University of Dundee, Small-Polar-MMV Screening Library” (2021).

Key:
[1] = target: T1, Aspartate--tRNA(Asp/Asn) ligase (Mycobacterium tuberculosis (strain ATCC 25618 / H37Rv)) (UniProt P9WFW3); test: Assay for Asp RNA synthetase-1 from Mycobacterium tuberculosis; format: functional; set-up: scale not given: direction of the effect not stated beside the values; details: 30 µM; note: in the data most compounds retested in dose-response had high values
T1 sequence (whole entry): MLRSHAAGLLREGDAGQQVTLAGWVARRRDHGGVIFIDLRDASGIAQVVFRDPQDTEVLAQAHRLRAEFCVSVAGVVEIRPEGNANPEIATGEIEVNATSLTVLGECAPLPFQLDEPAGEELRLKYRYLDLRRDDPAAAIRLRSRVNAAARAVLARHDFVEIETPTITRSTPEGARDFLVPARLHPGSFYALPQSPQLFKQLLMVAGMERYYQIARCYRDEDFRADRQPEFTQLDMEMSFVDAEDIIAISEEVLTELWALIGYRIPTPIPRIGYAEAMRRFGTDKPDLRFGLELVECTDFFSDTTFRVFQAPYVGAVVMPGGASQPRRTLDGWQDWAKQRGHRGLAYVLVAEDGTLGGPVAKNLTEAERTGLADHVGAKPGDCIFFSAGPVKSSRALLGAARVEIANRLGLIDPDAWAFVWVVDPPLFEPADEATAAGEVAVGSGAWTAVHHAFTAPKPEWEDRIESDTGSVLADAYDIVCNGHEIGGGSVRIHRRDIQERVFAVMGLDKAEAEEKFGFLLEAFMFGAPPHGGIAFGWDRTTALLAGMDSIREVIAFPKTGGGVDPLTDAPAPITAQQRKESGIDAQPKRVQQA

[2] = target: Shiga toxin 2 (Escherichia coli O157:H7) (UniProt P09385+P09386); test: E. coli 0.157:H7 Shiga Toxin SOP - stx2 screening assay; format: functional; set-up: scale not given: direction of the effect not stated beside the values; details: 30 µM

Compound	Percent Effect [1]	Percent Effect [2]
Cc1ccn(-c2ccccc2NCc2ncc[nH]2)n1	-0.604%	-13.8%
CNC(=O)[C@H]1C[C@@H]2CN(C(=O)c3cscn3)C[C@@H]2N1S(C)(=O)=O	2.65%	-4.53%
COCc1noc(-c2ccc(N(C)Cc3cc(C)no3)nc2)n1	0.703%	-7.35%
CCN(CC)C(=O)CCn1ncc2c(Cl)cccc21	-1.07%	-23.7%
CC(C)(C)OC(=O)CNC(=O)CCc1nnc(-c2ccsc2)o1	8.92%	-21.2%
COc1ccc(NC(C)C(=O)N2CCN(Cc3ccccc3)CC2)cn1 (configuration not stated)	3.97%	-11.8%
Cc1nnc(C(C)NCC2(c3c(F)cccc3F)CCCC2)o1 (configuration not stated)	-1.77%	9.79%
Cc1nc(NC(=O)CNC(=O)c2c(F)cccc2Cl)n[nH]1	6.53%	3.62%
COc1ccccc1OCC(=O)NCC(O)(c1ccccc1)C1CC1 (configuration not stated)	-1.26%	6.19%
O=C(c1ccco1)N1CCCC1C1CCN(Cc2ccccc2)CC1 (configuration not stated)	4.64%	-11.3%
O=C(NCCNc1ncccn1)C1CCN(C(=O)C2CC2)CC1	1.89%	14.1%
O=S(=O)(NCC1(O)CCOc2ccccc21)c1ccc(Br)s1 (configuration not stated)	3.31%	17.9%
O=C(COc1ccc2c(c1)CCC2)NS(=O)(=O)c1cncc(Br)c1	4.7%	4.36%
O=C1[C@H]2CN(CC3CC3)C[C@H]2CN1Cc1cccc(F)c1	1.33%	-1.04%
Cc1nnc(N2CCC(CNC(=O)OC(C)(C)C)CC2)c(C#N)c1C	-0.115%	34.8%
Cc1ccc(-c2nnc(SCC(=O)O)n2-c2ccc(C)cc2)cc1	0.544%	-4.96%
CCOCC1CN(C(=O)c2cscn2)Cc2nnn(CC3CC3)c21 (configuration not stated)	-4.51%	-6.48%
CCS(=O)(=O)N1C[C@H]2C[C@H](C(=O)N(C)C)[C@@H](C1)O2	3.87%	-5.91%
COCCN1CCC2(CC1)CN(C(=O)N(C)C)c1ccc(C)cc12	0.0764%	-2.72%
CCn1ccnc1CNCC1CCCN1c1cccnn1 (configuration not stated)	-8.36%	6.68%
CCc1nc(C2CCCN2CC(=O)Nc2sc(C)c(C)c2C)no1 (configuration not stated)	0.212%	8.78%
CC(C)NC(=O)COc1nc(C(C)C)no1	-2.64%	-17.3%
CCn1cnnc1C1CCN(C(=O)c2ccc(C(=O)OC)s2)CC1	-7.04%	7.28%
COCCN1CC[C@]2(CN(C(=O)c3cccs3)C[C@H]2C)C1=O	1.59%	-8.13%
O=C([C@H]1CN(CCc2ccccc2)C[C@H]2OCC[C@@H]12)N1CCCO1	1.78%	-9.29%
COc1ccc(NC(=O)CCc2c(C)nc3cc(O)nn3c2C)cn1	-0.607%	-81.2%

Compound	Percent Effect [1]	Percent Effect [2]
CNC(=O)[C@@]12CCCN(c3ncccn3)[C@@H]1CN(C(=O)NC(C)C)C2	1.62%	-25.1%
COc1cccc(CCNC(=O)CN2CCN(C)CC2C)c1 (configuration not stated)	0.495%	20%
CNC(=O)[C@@]12CCO[C@@H]1CCN(S(=O)(=O)c1cccnc1)C2	0.229%	7.61%
Cn1ccc(C(=O)N2CCC(Cc3cnc4[nH]ccc4c3)CC2)n1	0.283%	19.7%
COCc1ccccc1C(=O)N1CCCC(n2nc(C)cc2C)C1 (configuration not stated)	-2.97%	-10.9%
O=C(C(CNCc1ccncc1)c1ccccc1)N1CCOCC1 (configuration not stated)	11.7%	-69.6%
CC(=O)N1CCC2(CCN(C(=O)c3ccc(C)c(C(F)(F)F)c3)CC2)C1	17.3%	-10.7%
O=C(CN1CCOC(Cn2cccn2)C1)NCCc1ccc(F)cc1 (configuration not stated)	4.34%	12%
CN1CCCc2cc(NC(=O)N3CCOC(C(N)=O)C3)ccc21 (configuration not stated)	-0.684%	-77.6%
CCc1nc(CN2CCCN(C(=O)C(C)n3ccnc3)CC2)cs1 (configuration not stated)	-1.76%	8.27%
COc1c(CNC2CCCc3ccccc32)c(C)nn1C (configuration not stated)	-1%	13.6%
CN(Cc1ccccc1)CC1(O)CCCN(CC(C)(C)C)C1=O (configuration not stated)	-7.46%	17.9%
COCC(=O)N1CC[C@@H]2O[C@@H](COCc3csc(C)n3)CC[C@@H]21	7.78%	-9.07%
CS(=O)(=O)N1CCCN(C(=O)c2ccc(Cn3ccccc3=O)o2)CC1	1.66%	25%
O=C(c1nn(-c2ccccc2F)cc1O)N1CCCC1	3.09%	16%
Cc1cc2c(=O)n3c(nc2s1)CCN(Cc1ccncc1)CC3	-2.01%	-22.9%
CN(C(=O)Cc1c[nH]c2ccccc12)C1CCN(c2ccccn2)CC1	-1.54%	5.44%
c1cc(C2CCCN2Cc2nnnn2C2CC2)cs1 (configuration not stated)	-4.43%	5.22%
Cc1ccc(CN(C)C(=O)CN2CCOC(Cn3cncn3)C2)o1 (configuration not stated)	2.6%	-9.96%
COC[C@]12COC[C@H]1CN(Cc1cc(OC)cc(OC)c1)C2	-1.51%	-6.3%
Cc1ncsc1CN1C[C@@H](OCC2CC2)[C@H]2OCCC[C@H]21	-6.67%	4.7%
CN1CCc2cc(C(CNS(=O)(=O)c3cccs3)N3CCCC3)ccc21 (configuration not stated)	-0.102%	-6.23%
COc1ncccc1CNc1cc(N2CCCC2CO)ncn1 (configuration not stated)	-0.88%	-26.2%
CC1CN(CC(=O)NC(=O)NCc2ccccc2)CCO1 (configuration not stated)	-6.29%	-0.513%
Cc1nnc2n1CCN(CCOc1ccccc1)C2	-6.3%	-21.5%
CC(C)c1nn(C)c(N(C)C)c1CNCC(O)c1ccccc1F (configuration not stated)	-7.16%	-23.3%

Compound	Percent Effect [1]	Percent Effect [2]
O=C1NCCN1C1CCN(Cc2nc(-c3ccoc3)no2)CC1	-7.34%	-21.2%
CN(C)c1ncccc1CNS(=O)(=O)c1ccccc1F	4.63%	-24.7%
Cc1cnn(CCNCC(O)COc2ccc(Cl)cc2)c1 (configuration not stated)	-2.57%	-37.4%
COCC1CN(C(=O)c2cccn2C)Cc2nccn2C1 (configuration not stated)	-0.897%	-15.6%
Cc1nc(C)n(CC2CCCN2Cc2ccn(-c3ccccc3)n2)n1 (configuration not stated)	0.0463%	-14.6%
Fc1cccc(N2C[C@H]3CCN(c4cccnc4)C[C@H]3C2)c1	6.15%	-16.5%
COc1ccc2c(c1)CN(Cc1nc3c(cnn3C)c(=O)[nH]1)CC2	-4.4%	-3.66%
Cn1cnnc1C1CCCN(C(=O)Cc2ccc3c(c2)OCCO3)C1 (configuration not stated)	-2.39%	11.9%
COCCN(CCc1ccccc1)Cc1nc2c(cnn2C)c(=O)[nH]1	1.95%	29.5%
Cc1cnn(CC2CN(Cc3nnc(C4CC4)o3)CCO2)c1 (configuration not stated)	-2.56%	24.8%
O=C1CC(c2ccncc2)C2(CCN(C(=O)c3ccc[nH]3)CC2)N1 (configuration not stated)	-0.81%	-8.09%
O=C(c1ccco1)N1C[C@@H]2OCCN(CCN3CCCC3)[C@@H]2C1	7.66%	-2.25%
CCOc1cccc(CNc2ccccc2C(=O)OC)c1O	-5.37%	-53.6%
CCCC(=O)N1CCC(O)(Cn2c(CC)nc3ccccc3c2=O)CC1	0.164%	0.775%
COc1ccc(CNCC(C)Oc2ccccn2)cc1Br (configuration not stated)	-3.54%	-30.6%
Cc1cccc(-c2nc(CN3CCCCC3Cn3cncn3)no2)c1 (configuration not stated)	-2.9%	15.3%
CCCN1CCC(NC(=O)NCCc2nc(CC)c(C)s2)CC1	-5.93%	19.2%
Cc1nc(C2CCCN(C(=O)c3scnc3C)C2)no1 (configuration not stated)	1.59%	5.86%
COCCN1C[C@@H](C)[C@@]2(COCCN(C(=O)c3cnc(C)cn3)C2)C1	-1.78%	-19.1%
Cc1noc(C)c1C(=O)N1CCCC1c1c(C)nn(C)c1Cl (configuration not stated)	-3.2%	-9.41%
COc1c(CNCCNC(=O)Cc2ccc(F)cc2)c(C)nn1C	1.84%	30.8%
Cc1cc(CN2CCN(C(=O)NC(C)Cn3ccnc3)CC2)no1 (configuration not stated)	-1.75%	21%
CN(C)c1ccc(C(=O)N2CCN(C(=O)N3CCCCC3)CC2)nn1	-3.34%	-35%
c1ccc(OCC2CC3(CCN(Cc4ccncc4)CC3)CO2)nc1 (configuration not stated)	1.19%	-30.5%
CC(=O)NCCNC(=O)c1sc(-c2ccc(C)cc2C)nc1C	3%	2.48%
CC(Cn1cccn1)NCc1csc(-c2ccccc2F)n1 (configuration not stated)	-4.2%	-6.96%

Compound	Percent Effect [1]	Percent Effect [2]
Cn1ccc(C(=O)N2CCC(Cc3cccc4cccnc34)C2)n1 (configuration not stated)	-7.19%	15.7%
Cc1cnc(CN2CCCC(c3cc(C(N)=O)[nH]n3)C2)o1 (configuration not stated)	9.73%	13.4%
Cc1cc(CN(C)C(=O)c2ccc(F)cc2Br)no1	0.189%	-57%
CC1CN(CC(=O)Nc2nncs2)CCN1c1nccs1 (configuration not stated)	4.78%	27.5%
COc1ccc(-c2nnc(SCC(=O)NCC(C)C)[nH]2)c(OC)c1	6.14%	6.1%
CCCC(C)C(=O)NCc1cn2cc(Br)ccc2n1 (configuration not stated)	1.41%	-63.8%
CCOc1ccccc1C(CC(=O)Nc1nc(C)cs1)NC(C)=O (configuration not stated)	-0.233%	30.8%
O=C(c1ccccn1)N1C[C@@H]2CC[C@H](C1)N(C(=O)CCc1ccsc1)C2	0.446%	-55.7%
Cc1nc(C2CCCN2CC(=O)N2CCCc3ccccc32)no1 (configuration not stated)	2.35%	-12.2%
Cc1cc(C)c(CNC(=O)N2CCCC2C(N)=O)c(=O)[nH]1 (configuration not stated)	-6.91%	-4.4%
CCCOc1cc(C)ccc1NC(=O)NCCC(=O)N(C)C	2.21%	-4.42%
Cn1ccnc1CN1CCN(CC(O)c2ccc(F)c(F)c2)CC1 (configuration not stated)	1.33%	-1.4%
CN(C)CC(=O)N1CCC2(CC1)CN(c1ccsc1)C(=O)CO2	5.4%	-4%
CCOCCC(=O)N1CCCN(Cc2csc(CC)n2)CC1	-0.742%	-4.81%
Cc1nc(C2CCCN(C(=O)CO)C2)cc(N2CCOCC2)n1 (configuration not stated)	-4.78%	17.9%
CC(C)N1CC(C(=O)NCCc2csc(-c3ccncc3)n2)CC1=O (configuration not stated)	2.56%	-26.5%
CC(CCN1CCn2nc(CNC(=O)N(C)C)cc2C1)c1ccccc1 (configuration not stated)	-3.2%	-1.92%
CCc1noc(C(C)N2CCC(NC(=O)c3ccc(C)s3)CC2)n1 (configuration not stated)	5.23%	-30.1%
COCCCC1CCCN(C(=O)CCc2cc(O)no2)C1 (configuration not stated)	-7.41%	-0.726%
O=C(Cc1ccccc1Cl)N1CCCC(n2cncn2)C1 (configuration not stated)	-1.83%	-37.6%
O=C(CN1CCCCC1Cn1cncn1)NCCC1=CCCCC1 (configuration not stated)	2.88%	11.4%
COCc1nc(CNC2CCSCC2)no1	-4%	9.42%
Cn1cc(CN(Cc2ccccc2)CC(O)c2cccs2)cn1 (configuration not stated)	0.353%	9.88%
